# Data: PubChem BioAssay AID720488 (Milwaukee Institute for Drug Discovery, 2013)
# Hit rate of the full screen: of about 16,000 compounds, about 960 (6%) were called active.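 Rule for the calls: active = compound fluorescence over control fluorescence at most 0.8, a quencher, or at least a set upper limit, an enhancer; inactive = ratio between 0.8 and the set upper limit.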 This excerpt belongs to a sample that is enriched for actives.
# Test: Cy5 fluorescence quenchers or enhancers, artefact control for HCV NS3 helicase inhibitor project, biochemical, ChemBridge library, Cy5 readout (AID 720488)
# Settings: Cy5-dT15 DNA with NS3h, at 100 µM, actives lie on both sides, signal over control mean, under 1 quenches
row,Compound,fluorescence interference ratio
1,Cc1ccc(NC(=O)c2cccc(C(=O)Nc3ccc(C)cc3)n2)cc1,0.981 (inactive)
2,COc1ccc(C2CC(C(F)(F)F)n3nc(C(=O)N4CCN(c5ccc(F)cc5)CC4)c(Cl)c3N2)cc1 (stereo not given),0.951 (inactive)
3,CP(=O)(c1ccc(C(N)=O)cc1)c1ccc(C(N)=O)cc1,1.06 (inactive)
4,Cc1cc(C(=O)Nc2ccccc2C(=O)O)ccc1NC(=O)CC(C)C,1.04 (inactive)
5,CCOC(=O)C1CCN(C(=O)Nc2ccc(Cl)cc2)CC1,1.01 (inactive)
6,CCOc1ccc(C(=O)Nc2ccc(Cl)c(-c3nc4ncccc4o3)c2)cc1Cl,1.17 (inactive)
7,CCOC(=O)C(C#N)C(=S)Nc1ccccc1 (stereo not given),1.02 (inactive)
8,COc1ccc2oc(=O)c(C(=O)O)cc2c1,1.08 (inactive)
9,CN1CCN(C(=O)c2cc3nc(-c4cccs4)cc(C(F)(F)F)n3n2)CC1,0.935 (inactive)
10,COC(=O)c1ccccc1NC(=O)c1cncc(Br)c1,0.974 (inactive)
11,O=C(Nc1nc2ccccc2s1)c1ccc2c(c1)OCO2,0.992 (inactive)
12,COc1ccc(N2C(=O)C3C4C=CC(C4=C(C)C)C3C2=O)c([N+](=O)[O-])c1 (stereo not given),0.887 (inactive)
13,Cc1cc(/C=N\O)c(C)n1-c1ccc(F)cc1,0.964 (inactive)
14,Cc1cc(Br)cc(C)c1NC(=O)c1cc2ccccc2o1,0.937 (inactive)
15,C=CCOc1ccccc1C=C1C(=O)NC(=O)NC1=O,0.999 (inactive)
16,CCOC(=O)c1[nH]c(=O)[nH]c1CSc1nccn1C,1.03 (inactive)
17,Cc1cc(Nc2cccc(C(F)(F)F)c2)n2c(nc3ccccc32)c1C#N,1.06 (inactive)
18,O=C(c1ccc(Cl)cc1)N1N=C(c2ccc(F)cc2)CC1(O)C(F)(F)F (stereo not given),0.933 (inactive)
19,CC(C)(C)c1ccccc1OCC(O)CN1CCCC1 (stereo not given),1.05 (inactive)
20,NC(=O)NC(c1ccccc1)c1ccc(I)cc1 (stereo not given),1.01 (inactive)
21,CS(=O)(=O)N(CC(=O)Nc1ccc(I)cc1)c1cccc(Cl)c1,0.92 (inactive)
22,O=C(NCCN1CCN(S(=O)(=O)c2ccccc2)CC1)C(=O)Nc1ccc(Br)cc1,1.01 (inactive)
23,CCOc1ccc(-n2c(O)c(C=C3C=CC=N3)c(=O)[nH]c2=O)cc1,0.942 (inactive)
24,O=C(/C=C/c1ccc(F)cc1)Nc1cccc(Cl)c1Cl,1.01 (inactive)

row,Compound,fluorescence interference ratio
1,O=C1NC(=Nc2cccc(O)c2)S/C1=C\c1cccc(O)c1,0.898 (inactive)
2,NS(=O)(=O)c1ccc(CNC(=O)c2ccc(Cl)cc2[N+](=O)[O-])cc1,0.985 (inactive)
3,CC1=NN(C(=O)c2ccc(Br)cc2)C(O)(c2ccccc2)C1 (stereo not given),0.753 (active)
4,O=C(NC(=S)Nc1ccc2oc(-c3cccnc3)nc2c1)c1ccc(Cl)cc1,0.998 (inactive)
5,O=C(Nc1ccc2oc(-c3cccc(Cl)c3Cl)nc2c1)c1ccccc1[N+](=O)[O-],1.11 (inactive)
6,NCCCCNc1ccc([N+](=O)[O-])cc1,0.959 (inactive)
7,C=CCN1C(=O)/C(=C/c2ccccc2OCc2ccc([N+](=O)[O-])cc2)SC1=S,1.07 (inactive)
8,O=C(/C=C\c1ccccc1)Nc1ccc(Br)cn1,0.948 (inactive)
9,CCN(CC)c1ccc(C=C2C(=O)N(C)C(=O)N(C)C2=O)c(O)c1,2.02 (active)
10,COc1ccc(C2CC(c3ccc([N+](=O)[O-])cc3)=NN2)cc1 (stereo not given),0.645 (active)
11,O=C(Nc1ccc(Br)cc1)c1ccc(S(=O)(=O)N2CCCC2)cc1,0.938 (inactive)
12,CCN(CC)c1ccc(NC(=O)/C(=C\c2ccccc2)NC(C)=O)cc1,1.28 (active)
13,CC12OC3(CCCCC3)C(C)(OC13CCCCC3)O2,0.781 (active)
14,CCOc1ccccc1NC(=O)/C=C/c1ccc(Cl)cc1,1.34 (active)
15,O=[N+]([O-])c1ccc(N2CCN(S(=O)(=O)c3ccccc3)CC2)cc1N1CCOCC1,1.11 (inactive)
16,CSc1ccc(C=Nc2ccc(C#N)cc2)cc1,1.07 (inactive)
17,O=C(Nc1ccc(Cl)c(Cl)c1)Nc1nnc(-c2ccc(Br)cc2)s1,1.03 (inactive)
18,COc1ccccc1NC(=O)c1cc(Nc2ccccc2)nc2ccccc12,1.05 (inactive)
19,Cc1c(N2C(=O)S/C(=C\c3ccc(N(C)C)cc3)C2=O)c(=O)n(-c2ccccc2)n1C,1.02 (inactive)
20,O=C(COc1ccccc1Cl)Nc1ccc(O)cc1C(=O)O,1 (inactive)
21,C/C(=N/NS(=O)(=O)c1ccccc1)c1cccc(Br)c1,1.04 (inactive)
22,O=C1CC2c3ccccc3C1C1C(=O)N(c3ccc(Br)cc3)C(=O)C21 (stereo not given),1.04 (inactive)
23,CCN1C(=O)C(=Cc2ccc(O)cc2)C(=O)NC1=S,1.02 (inactive)
24,Cc1ccccc1CC1S/C(=N/N=C\c2ccc(N(C)C)cc2)NC1=O (stereo not given),0.981 (inactive)

row,Compound,fluorescence interference ratio
1,Cc1cccc(N2C(=O)S/C(=C/c3ccc(N(C)C)cc3)C2=O)c1,0.733 (active)
2,O=[N+]([O-])c1ccc(N2CCN(CCO)CC2)cc1NC(c1ccccc1)c1ccccc1,0.793 (active)
3,COc1ccc(N(CC(=O)NCc2ccncc2)S(=O)(=O)c2ccc(C)cc2)cc1,0.919 (inactive)
4,COc1ccc2[nH]cc(CCNC=O)c2c1,1.01 (inactive)
5,Cc1cc(C)cc(N2C(=O)NC(=O)/C(=C\c3ccc(F)cc3)C2=O)c1,1.02 (inactive)
6,O=[N+]([O-])c1ccc(-c2ccc(I)cc2)cc1,0.706 (active)
7,CCCCOC(=O)CCN1C(=O)/C(=C/c2ccc3c(c2)OCO3)SC1=S,0.998 (inactive)
8,Cc1cc(C(=O)N2CCN(c3cccc(Cl)c3)CC2)ccc1[N+](=O)[O-],0.957 (inactive)
9,COc1ccc(S(=O)(=O)N(CCc2ccccc2)CC(=O)Nc2ccccc2F)cc1,1 (inactive)
10,C=CCN1C(=O)/C(=C\c2cc(Cl)c(O)c(Cl)c2)SC1=S,0.772 (active)
11,Cc1cccc(NC(=O)/C=C/c2ccc(F)cc2)c1,0.934 (inactive)
12,COc1ccc2c(c1)-c1c(ssc1=S)C(C)(C)N2C(=O)COc1ccccc1,0.931 (inactive)
13,O=C(Nc1ccc(Cl)cc1C(O)c1ccccc1)c1cnn2c1NC(c1ccccc1)CC2C(F)(F)F (stereo not given),0.956 (inactive)
14,COc1ccc(S(=O)(=O)Nc2cc(Br)c(O)c(Br)c2)cc1,0.972 (inactive)
15,CC1CCN(c2ccc([N+](=O)[O-])c(SCCO)c2)CC1,0.613 (active)
16,Cc1ccc(NC(=O)c2ccc(NC(=O)c3ccc(Cl)cc3Cl)cc2)cc1,0.959 (inactive)
17,COc1ccc(N2C(=O)C=CC2=O)c([N+](=O)[O-])c1,0.622 (active)
18,Cc1ccc(C2Nc3ccccc3C(=O)N2c2ccccc2)cc1 (stereo not given),0.912 (inactive)
19,O=C(/C=C/c1ccccc1)NC(=S)Nc1ccc([N+](=O)[O-])cc1,1.02 (inactive)
20,CCCCOCP(=O)(c1ccccc1)c1ccccc1,1.1 (inactive)
21,CCOC(=O)c1sc(NC(=O)c2ccc(OC)cc2)c(C(=O)OCC)c1C,1.02 (inactive)
22,COc1ccc(Br)cc1C(=O)Nc1ccc(F)c([N+](=O)[O-])c1,0.959 (inactive)
23,COC(=O)c1ccc(COc2ccc3c4c(c(=O)oc3c2)CCC4)cc1,0.926 (inactive)
24,O=C(Cc1ccc(Cl)cc1)Nc1nccs1,0.993 (inactive)

row,Compound,fluorescence interference ratio
1,Cc1cccc(C(=O)Nc2cccc(NC(=O)COc3ccccc3Cl)c2)c1,0.946 (inactive)
2,CC(=O)COc1ccc2c(-c3ccccc3)cc(=O)oc2c1,0.969 (inactive)
3,COC(=O)C1CC(OCc2ccccc2)C1 (stereo not given),0.97 (inactive)
4,Cc1nn(-c2ccc(I)cc2)c(C)c1-c1cccc([N+](=O)[O-])c1,0.947 (inactive)
5,CCN(CC)c1ccc(/C=C2\C(=O)NC(=O)N(C)C2=O)cc1,1.29 (active)
6,O=C1C2C3C=CC(C3=C(c3ccccc3)c3ccccc3)C2C(=O)N1c1cccc(C(F)(F)F)c1 (stereo not given),1.02 (inactive)
7,COc1ccccc1NC(=O)CN(c1cccc([N+](=O)[O-])c1)S(=O)(=O)c1ccccc1,0.943 (inactive)
8,COc1ccccc1C(=O)N=Nc1c(O)n(C)c2ccccc12,1.03 (inactive)
9,CCOC(=O)c1c(-c2ccc(C)cc2C)csc1NC(=S)NC(=O)c1ccccc1,1.21 (active)
10,COc1cc(NC(=O)c2cnn3c2NC(c2cccs2)CC3C(F)(F)F)c(OC)cc1Cl (stereo not given),0.659 (active)
11,CCc1ccccc1NC(=O)C(=O)NCc1ccco1,1.09 (inactive)
12,O=C1c2ccccc2C(=O)c2c1cccc2N1CCN(CCO)CC1,1.22 (active)
13,CCc1ccc2oc(-c3ccc(NC(=O)c4ccccc4[N+](=O)[O-])cc3)nc2c1,0.659 (active)
14,CCOC(=O)c1ccc(NC(=O)C(=O)NCc2ccc(C)cc2)cc1,1 (inactive)
15,CCOC(=O)c1sc(NC(=O)COc2ccc(C)cc2C)c(C(=O)OCC)c1C,0.985 (inactive)
16,COc1ccc(N=Cc2sccc2C)c([N+](=O)[O-])c1,1.02 (inactive)
17,COc1ccc(C(=O)Nc2ncc([N+](=O)[O-])s2)cc1OC,0.92 (inactive)
18,CCC(=O)Nc1ccc(-c2nc3ccccc3o2)cc1,0.946 (inactive)
19,O=C(NC(NC(=O)C(c1ccccc1)c1ccccc1)c1ccc(F)cc1)C(c1ccccc1)c1ccccc1,1.07 (inactive)
20,Cc1cc(C)c(C(O)=Cc2nc3ccccc3[nH]c2=O)c(C)c1,1.05 (inactive)
21,COc1ccc2occ(C(=O)c3ccc(N=C(C)N(C)C)cc3)c2c1,1.07 (inactive)
22,COCCCNC(=O)C(=O)NCCc1ccc(OC)c(OC)c1,0.956 (inactive)
23,CC(C)COc1ccc(C(=O)Nc2cc([N+](=O)[O-])ccc2Cl)cc1,0.656 (active)
